Reference: PubChem BioAssay (NCATS)
Records with an inconclusive call do not appear. Calls of active or inactive are those of the source. Calls follow the shape of the dose curve; as a rule, active = well fitted curve in the direction sought with a large enough effect; inconclusive = small, poorly fitted or top-dose-only effect, or another doubt; inactive = no such curve, though single readings can be large; an effect the other way counts as inactive or inconclusive.

Columns and labels:
[1] = qHTS of pediatric cancer cell lines to identify multiple opportunities for drug repurposing: Primary screen for NB1643 cells (AID 1347099); also: nearly all actives have a fitted effect of over 50% in size
In short: (§1)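 Cells seeded at 500-1,000 cells/well in growth media, rested 5 hours at 37 degrees C, 5% CO2, then dosed; MIPE compounds at 11-point (from 0.78 nM) and NPC at 8-point (from 0.59 nM) final concentrations. Viability by CellTiter-Glo luminescence after 48 hours.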

[2] = qHTS of pediatric cancer cell lines to identify multiple opportunities for drug repurposing: Primary screen for LAN-5 cells (AID 1347100)
In short: (§2)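 Cells (500-1,000/well) rested 5 h, then received compounds for 48 h; metabolically active cells were measured by CellTiter-Glo luminescence. Final concentrations spanned up to 46 µM (MIPE, 11-point) or 0.59 nM-46 µM (NPC, 8-point) in primary screens, 11-point in follow-ups.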

[3] = qHTS of pediatric cancer cell lines to identify multiple opportunities for drug repurposing: Primary screen for BT-12 cells (AID 1347101); also: nearly all actives have a fitted effect of over 25% in size
In short: as §2

[4] = qHTS of pediatric cancer cell lines to identify multiple opportunities for drug repurposing: Primary screen for Rh18 cells (AID 1347102); also: nearly all actives have a fitted effect of over 65% in size
In short: as §2

[5] = qHTS of pediatric cancer cell lines to identify multiple opportunities for drug repurposing: Primary screen for OHS-50 cells (AID 1347103); also: nearly all actives have a fitted effect of over 40% in size
In short: as §2

[6] = qHTS of pediatric cancer cell lines to identify multiple opportunities for drug repurposing: Primary screen for RD cells (AID 1347104); also: nearly all actives have a fitted effect of over 55% in size
In short: as §1

[7] = qHTS of pediatric cancer cell lines to identify multiple opportunities for drug repurposing: Primary screen for MG 63 (6-TG R) cells (AID 1347105); also: nearly all actives have a fitted effect of over 50% in size
In short: as §1

[8] = qHTS of pediatric cancer cell lines to identify multiple opportunities for drug repurposing: Primary screen for control Hh wild type fibroblast cells (AID 1347106);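 also: series mostly up to about 46 µM; a drop in luminescence marks cytotoxicity and a rise apparent proliferation; nearly all actives have a fitted effect of over 55% in size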
In short: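 Viability after 48 h compound treatment at 37C, 500-1,000 cells/well, read as ATP luminescence with CellTiter-Glo. Primary screens used 11-point (MIPE, 0.78 nM-46 µM) or 8-point (NPC, 0.59 nM-46 µM) final concentrations; follow-up screens used 11-point dilutions.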

[9] = qHTS of pediatric cancer cell lines to identify multiple opportunities for drug repurposing: Primary screen for Rh30 cells (AID 1347107); also: series mostly up to about 46 µM; nearly all actives have a fitted effect of over 75% in size
In short: as §2

[10] = qHTS of pediatric cancer cell lines to identify multiple opportunities for drug repurposing: Primary screen for Rh41 cells (AID 1347108);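 also: series mostly up to about 46 µM; luminescence drop marks cytotoxic hits; nearly all actives have a fitted effect of over 70% in size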
In short: as §1

Measured: Potency

O=C(O)c1ccccc1C(=O)Nc1ccc(S(=O)(=O)Nc2nccs2)cc1
inactive: [1] | [2] | [3] | [4] | [5] | [6] | [7] | [8] | [9] | [10]

COC(=O)c1ccccc1C(=O)c1ccc(OCCN2CCCCC2)cc1
inactive: [1] | [2] | [3] | [4] | [5] | [6] | [7] | [8] | [9] | [10]

COC(=O)c1ccc(O)cc1
inactive: [1] | [2] | [3] | [4] | [5] | [6] | [7] | [8] | [9] | [10]

CC(=O)N[C@@H](Cc1ccc(O)cc1)C(=O)O
inactive: [1] | [2] | [3] | [4] | [5] | [6] | [7] | [8] | [9] | [10]

Cc1ncc(CO)c(CN)c1O
inactive: [1] | [2] | [3] | [4] | [5] | [6] | [7] | [8] | [9] | [10]

CCN[C@H]1CN(CCCOC)S(=O)(=O)c2sc(S(N)(=O)=O)cc21
inactive: [1] | [2] | [3] | [4] | [5] | [6] | [7] | [8] | [9] | [10]

CCN(CC)CC1CCCCN1CC(=O)N1c2ccccc2C(=O)Nc2cccnc21 (stereo not given)
inactive: [1] | [2] | [3] | [4] | [5] | [6] | [7] | [8] | [9] | [10]

CC(=O)N[C@@H](CC(C)C)C(=O)O
inactive: [1] | [2] | [3] | [4] | [5] | [6] | [7] | [8] | [9] | [10]

C/C=C1\[C@H]2C=C(C)C[C@]1(N)c1ccc(=O)[nH]c1C2
inactive: [1] | [2] | [3] | [4] | [5] | [6] | [7] | [8] | [9] | [10]

CC1(C)S[C@@H]2[C@H](NC(=O)C(C(=O)O)c3ccccc3)C(=O)N2[C@H]1C(=O)O (stereo not given in full)
inactive: [1] | [2] | [3] | [4] | [5] | [6] | [7] | [8] | [9] | [10]

CN1CCN(C(=O)C2CCCCC2)CC1
inactive: [1] | [2] | [3] | [4] | [5] | [6] | [7] | [8] | [9] | [10]

CC(=O)Nc1cccc(O)c1
inactive: [1] | [2] | [3] | [4] | [5] | [6] | [7] | [8] | [9] | [10]

O=C(Cn1ccnc1[N+](=O)[O-])NCc1ccccc1
inactive: [1] | [2] | [3] | [4] | [5] | [6] | [7] | [8] | [9] | [10]

O=C(O)CCCCC1CCSS1 (stereo not given)
inactive: [1] | [2] | [3] | [4] | [5] | [6] | [7] | [8] | [9] | [10]

Cc1ccccc1N=Nc1ccc(N=Nc2c(O)ccc3ccccc23)c(C)c1
inactive: [1] | [2] | [3] | [4] | [5] | [6] | [7] | [8] | [9] | [10]

Cc1cc(OI)c(C(C)C)cc1-c1cc(C(C)C)c(OI)cc1C
inactive: [1] | [2] | [3] | [4] | [5] | [6] | [7] | [8] | [9] | [10]

C[N+](C)(C)CC(O)CC(=O)[O-] (stereo not given)
inactive: [1] | [2] | [3] | [4] | [5] | [6] | [7] | [8] | [9] | [10]

NS(=O)(=O)c1cc(-c2nn[nH]n2)c(NCc2cccs2)cc1Cl
inactive: [1] | [2] | [3] | [4] | [5] | [6] | [7] | [8] | [9] | [10]

CC1CCc2cc(F)cc3c(=O)c(C(=O)O)cn1c23 (stereo not given)
inactive: [1] | [2] | [3] | [4] | [5] | [6] | [7] | [8] | [9] | [10]

CCOC(=O)OC(C)OC(=O)[C@@H]1N2C(=O)[C@@H](NC(=O)[C@H](N)c3ccccc3)[C@H]2SC1(C)C (stereo not given in full)
inactive: [1] | [2] | [3] | [4] | [5] | [6] | [7] | [8] | [9] | [10]

COc1ccccc1Oc1c(NS(=O)(=O)c2ccc(C(C)(C)C)cc2)nc(-c2ncccn2)nc1OCCO
inactive: [1] | [2] | [3] | [4] | [5] | [6] | [7] | [8] | [9] | [10]

COc1ccc(C(=O)NCc2ccc(OCCN(C)C)cc2)cc1OC
inactive: [1] | [2] | [3] | [4] | [5] | [6] | [7] | [8] | [9] | [10]

CCOC(N)=O
inactive: [1] | [2] | [3] | [4] | [5] | [6] | [7] | [8] | [9] | [10]

FC(F)(F)C(Cl)Br (stereo not given)
inactive: [1] | [2] | [3] | [4] | [5] | [6] | [7] | [8] | [9] | [10]

NS(=O)(=O)c1ccc(NC(=O)CCC(=O)O)cc1
inactive: [1] | [2] | [3] | [4] | [5] | [6] | [7] | [8] | [9] | [10]

CC(=O)Nc1ccc(C(=O)O)cc1
inactive: [1] | [2] | [3] | [4] | [5] | [6] | [7] | [8] | [9] | [10]

Cc1cc(O)cc(C)c1Cl
inactive: [1] | [2] | [3] | [4] | [5] | [6] | [7] | [8] | [9] | [10]

COc1ccc(C(=O)N2CCN(CC(=O)N3CCOCC3)CC2)cc1
inactive: [1] | [2] | [3] | [4] | [5] | [6] | [7] | [8] | [9] | [10]

CCCNC(C)C(=O)Nc1c(C)csc1C(=O)OC (stereo not given)
inactive: [1] | [2] | [3] | [4] | [5] | [6] | [7] | [8] | [9] | [10]

NS(=O)(=O)c1ccc(C(=O)O)cc1
inactive: [1] | [2] | [3] | [4] | [5] | [6] | [7] | [8] | [9] | [10]

Cc1c(C(=O)NCCO)[n+](=O)c2ccccc2n1[O-]
inactive: [1] | [2] | [3] | [4] | [5] | [6] | [7] | [8] | [9] | [10]

O=C(NCC(O)CO)c1c(I)c(C(=O)NCC(O)CO)c(I)c(N(CCO)C(=O)CO)c1I (stereo not given)
inactive: [1] | [2] | [3] | [4] | [5] | [6] | [7] | [8] | [9] | [10]

CC(=O)Oc1cccc(C)c1
inactive: [1] | [2] | [3] | [4] | [5] | [6] | [7] | [8] | [9] | [10]

O=C(O)c1cc(=O)c2ccccc2o1
inactive: [1] | [2] | [3] | [4] | [5] | [6] | [7] | [8] | [9] | [10]

C[C@@H]1O[C@@H](OC[C@H]2O[C@@H](Oc3c(-c4ccc(O)c(O)c4)oc4cc(O)cc(O)c4c3=O)[C@H](O)[C@@H](O)[C@@H]2O)[C@H](O)[C@H](O)[C@H]1O
inactive: [1] | [2] | [3] | [4] | [5] | [6] | [7] | [8] | [9] | [10]

Cc1cc(C)nc(NS(=O)(=O)c2ccc(N)cc2)n1
inactive: [1] | [2] | [3] | [4] | [5] | [6] | [7] | [8] | [9] | [10]

CCc1cccc(CC)c1NC(=O)CN(CC(=O)O)CC(=O)O
inactive: [1] | [2] | [3] | [4] | [5] | [6] | [7] | [8] | [9] | [10]

O=C1c2ccccc2C(=O)C1c1ccc(Br)cc1
inactive: [1] | [2] | [3] | [4] | [5] | [6] | [7] | [8] | [9] | [10]

NC(=O)NC1NC(=O)NC1=O (stereo not given)
inactive: [1] | [2] | [3] | [4] | [5] | [6] | [7] | [8] | [9] | [10]

CCCOC(=O)c1ccc(N)cc1
inactive: [1] | [2] | [3] | [4] | [5] | [6] | [7] | [8] | [9] | [10]

Nc1ncnc2c1ncn2[C@@H]1O[C@H](COP(=O)(O)O)[C@@H](O)[C@H]1O
inactive: [1] | [2] | [3] | [4] | [5] | [6] | [7] | [8] | [9] | [10]

CCOC(=O)[C@H](CCc1ccccc1)N[C@@H](C)C(=O)N1Cc2cc(OC)c(OC)cc2C[C@H]1C(=O)O
inactive: [1] | [2] | [3] | [4] | [5] | [6] | [7] | [8] | [9] | [10]

CCCCC1(COC(=O)CCC(=O)O)C(=O)N(c2ccccc2)N(c2ccccc2)C1=O
inactive: [1] | [2] | [3] | [4] | [5] | [6] | [7] | [8] | [9] | [10]

CN[C@@H]1[C@@H](O)[C@@H](O[C@@H]2[C@H](O)[C@H](O[C@H]3OC(CN)=CC[C@H]3N)[C@@H](N)C[C@H]2N)OCC1(C)O (stereo not given in full)
inactive: [1] | [2] | [3] | [4] | [5] | [6] | [7] | [8] | [9] | [10]

CCC(C)(CN(C)C)OC(=O)c1ccccc1 (stereo not given)
inactive: [1] | [2] | [3] | [4] | [5] | [6] | [7] | [8] | [9] | [10]
